# Screening data as filed in PubChem BioAssay.
# PvdQ acylase = blocks Pseudomonas aeruginosa PvdQ acylase activity. actives 0.063% (n = 340,000). inhibition, % at 10 µM. purified PvdQ acylase, fluorescence plate reader; in the data active means inhibition above about 30%, passing the limit was not always enough;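 further: 0% = vehicle neutral wells and 100% = reference inhibitor wells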
# DENV2 CPE rescue = DENV2-induced cell death inhibition. DENV2-infected cells, cytopathic effect rescue, plate reader. CPE inhibition, % at 9.99 µM. AID 651640. actives 1.7% (n = 350,000); in the data active means CPE inhibition above about 20%, passing the limit was not always enough; tested in BHK-21 cells;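 further: 0% = median of neutral control wells and 100% = median of positive control wells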
# miR122 inh = inhibitors of miR-122 in Huh7 cells; actives 0.3% (n = 340,000); AID 602342; activation (reporter increase), % at 12.5 µM; Huh7 miR-122 Renilla luciferase sensor, 48 h; neutral wells = 0, positive control = 100;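 active means mean replicate activation score at least 90 and every replicate individually at or above 90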;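 further: higher luciferase means less miR-122 activity so hits act as miR-122 inhibitors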
# Statin myotox sup = protects C2C12 myotubes from simvastatin toxicity; ATP luminescence, 48 h; scaled: DMSO 0, geranylgeraniol control 100; rescue of ATP level, % at 7.49 µM; actives 0.78% (n = 330,000); AID 602340;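 active means mean ATP rescue above about 67%, or every replicate alone reaching that limit, limit read from the data, passing the limit was not always enough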;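 further: myotubes were challenged with 10 µM simvastatin during compound exposure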
# PGC1a acetyl inh = lowers PGC1a acetylation signal in U2OS cells. AlphaScreen anti-acetyl-lysine; with virally co-expressed GCN5 acetyltransferase. inhibition, % at 15.6 µM. actives 0.17% (n = 350,000). AID 651687;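 active means every replicate shows inhibition of at least 40%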;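 further: 0% = neutral control wells and 100% = positive control wells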
# An asterisk follows results filed as active; ? = inconclusive; · = no result given; [ ] = another dose, or the depositor's remark. In the library only some 2.2% were active in any assay of this set; here they are far more common.
SMILES,PvdQ acylase,DENV2 CPE rescue,miR122 inh,Statin myotox sup,PGC1a acetyl inh
N#C[C@H]1[C@@H](c2ccc(C3=CCCCC3)cc2)[C@H](CO)N1C(=O)Cc1ccncc1,·,0,·,-36,1
C[C@@H]1CN([C@@H](C)CO)C(=O)c2cccc(NS(=O)(=O)c3ccc(F)cc3)c2O[C@H]1CN(C)Cc1ccc(C(=O)Nc2ccccc2N)cc1,·,-7,·,·,-8
C/C=C/c1ccc([C@H]2[C@@H](CO)N(C(=O)c3cnccn3)C23CN(C(C)=O)C3)cc1,·,-8,·,·,5
Cn1c(=O)c(C(N)=S)cn(-c2ccccc2)c1=O,-9,4,-1,1,·
CSc1cccc(NS(=O)(=O)c2cc(Br)cnc2N)c1,-8,7,106*,0,2
Cc1ccc(S(=O)(=O)Nc2cccc3c2O[C@H](CN(C)Cc2ccc(C(=O)Nc4ccccc4N)cc2)[C@H](C)CN([C@H](C)CO)C3=O)cc1,·,21*,189*[16.7 µM],23,-15
Cc1noc(C)c1S(=O)(=O)N(C)C[C@@H]1OCCCC[C@@H](C)Oc2ccc(NS(=O)(=O)c3cccs3)cc2C(=O)N([C@@H](C)CO)C[C@H]1C,·,-16,2[16.7 µM],·,-20
Cn1c(O)c(C2=c3ccccc3=NC2=O)sc1=Nc1ccc(Cl)cc1,-16,·,-1,97*,1
COc1ccc(S(=O)(=O)N(C)C[C@@H]2Oc3ccc(N(C)C)cc3CC(=O)N([C@H](C)CO)C[C@H]2C)cc1,·,30*,4[16.7 µM],6,4
O=C(Nc1cc(F)ccc1F)N[C@H]1CC[C@@H](CC(=O)N2CCc3ccccc3C2)O[C@H]1CO,·,-1,·,-17,-7
C[C@H]1CN([C@@H](C)CO)C(=O)c2cc(C#CC3CC3)cnc2O[C@@H]1CN(C)C(=O)c1ccncc1,·,·,-2[16.7 µM],17,-4
CC1CCCC(NS(=O)(=O)c2ccc3c(c2)OCCO3)C1C (stereo not given),-16,·,?,16,-36
C/C=C/c1ccccc1[C@H]1[C@@H](C#N)N(C(=O)CN2CCOCC2)[C@@H]1CO,·,39*,·,·,-1
Cc1ccc(S(=O)(=O)N[C@@H]2CC[C@@H](CCNC(=O)C3CCOCC3)O[C@H]2CO)cc1,·,21*,·,-30,-2
Cc1ccc(CNC(=S)NC2CCC(C(C)(C)C)CC2)cc1 (stereo not given),-12,?,-2,-4,·
CC(=O)C(=Nc1ccccc1Cl)NNc1ccc(Cl)cc1,-16,·,-2,152*,-5
CCOc1c(S(=O)(=O)N2CCCC2)ccc(Cl)c1Cl,-13,·,-2,122*,-5
O=C(C[C@H]1CC[C@H]2NC[C@H](O)COC[C@@H]2O1)NCCc1ccccc1,·,36*,-3[16.7 µM],17,-3
Clc1cc(Br)ccc1OCCOCCN1CCOCC1,-1,·,-1,-14,1
COCCNC(=O)C[C@@H]1C[C@@H]2c3cc(NC(=O)Nc4ccccc4)ccc3O[C@@H]2[C@H](CO)O1,·,12,7[16.7 µM],3,14
COc1cc(-c2cnc3c(NC=O)cc(-c4ccc(C)cc4)cn23)cc(OC)c1OC,·,95*,34,-42,-89
C[C@H]1CN([C@@H](C)CO)C(=O)Cc2cc(NC(=O)Nc3ccc4c(c3)OCO4)ccc2O[C@@H]1CN(C)Cc1ccc(C(=O)O)cc1,·,·,-2[16.7 µM],1,-1
O=C(COc1ccccc1)Nc1ccc(S(=O)(=O)N2CCCC2)cc1,-19,-3,1,116*,-1
Cc1ccc(C)c(NC(=O)C2CC3c4ccccc4C2c2ccccc23)c1 (stereo not given),-10,·,-3,130*,-1
CNC[C@@H]1Oc2cc(-c3ccccc3F)ccc2S(=O)(=O)N([C@@H](C)CO)C[C@@H]1C,·,·,9[16.7 µM],5,-1
SMILES,PvdQ acylase,DENV2 CPE rescue,miR122 inh,Statin myotox sup,PGC1a acetyl inh
Cc1ccc(C)c(Cn2nnc3c(=O)[nH]c(C4CCCN(C(=O)CC(C)C)C4)nc32)c1 (stereo not given),-4,4,1,85*,-6
N#C[C@H]1[C@@H](c2ccccc2C2=CCCC2)[C@H](CO)N1S(=O)(=O)c1cccc(F)c1,·,2,·,·,2
COCCNC(=O)C[C@H]1C[C@H]2c3cc(NC(=O)C4CCC4)ccc3O[C@H]2[C@@H](CO)O1,·,-6,9[16.7 µM],-9,11
CN(C)C(=O)C[C@@H]1CC[C@@H](NC(=O)c2ccc(F)cc2)[C@H](CO)O1,·,45*,-9[16.7 µM],7,17
COc1ccc(-c2ccc([C@H]3[C@H](CO)N4CCCCN(C(=O)NC(C)C)C[C@@H]34)cc2)cc1,·,40*,2[16.7 µM],39,-6
O=[N+]([O-])c1ccc(N2CCCCC2)cc1,48*,11,-2,·,1
Cc1ccc(C(C(=O)NC2CCCC2)N(Cc2cccs2)C(=O)CNC(=O)c2cccs2)o1 (stereo not given),-9,·,1,136*,-7
Cc1ccc(S(=O)(=O)Nc2ccc3c(c2)CC(=O)N([C@H](C)CO)C[C@@H](C)[C@H](CN(C)S(=O)(=O)c2ccc(F)cc2)O3)cc1,·,?,-9[16.7 µM],-16,13
C[C@@H]1CCCCO[C@H](CN(C)C(=O)Nc2ccccc2)[C@@H](C)CN([C@H](C)CO)C(=O)c2cc(NC(=O)Nc3ccc(C(F)(F)F)cc3)ccc2O1,·,9,·,·,9
Nc1nc(-c2ccccc2)c(CCCOc2ccc(NC(=O)CBr)cc2)c(=O)[nH]1,-9,24*,·,7,2
COc1ccccc1N1CCN(C(=O)c2cc(S(=O)(=O)N3CCCCC3)ccc2C)CC1,-9,34*,-4,2,43
CC12CCC3c4cc(CN5CCOCC5)c(O)cc4CCC3C1CCC2=O (stereo not given),-12,-6,-3,-7,-7
O=C(NC1CCS(=O)(=O)C1)c1cccc(Br)c1 (stereo not given),41*,7,-4,2,·
C[C@H](NC(=O)C[C@@H]1C=C[C@@H](NC(=O)Nc2ccc3c(c2)OCO3)[C@@H](CO)O1)c1ccccc1,·,15,·,·,·
CCCNC(=O)Nc1ccc2c(c1)OC[C@H](C)N(C(=O)C1CCC1)C[C@H](C)[C@H](OC)CN(C)C2=O,·,-1,-2[16.7 µM],-10,·
COC(=O)c1c(CC[C@@H](CO)NC(=O)N[C@@H](Cc2ccccc2)Cn2cc(-c3ccccc3)nn2)oc(C(=O)N2CCOCC2)c1C(=O)OC,·,6,·,·,8
CO[C@@H]1CN(C)C(=O)c2cc(NC(=O)c3ccc4c(c3)OCO4)ccc2OC[C@@H](C)N(CC2CC2)C[C@@H]1C,·,77*,·,16,-4
